Measurements as given in PubChem BioAssay.
Records with an inconclusive call do not appear. Activity calls are given as the source filed them.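 The calls were made as follows, unless noted: active = differentiation response of at least 50%, scaled between solvent and reference control, from cells with both markers; inactive = the rest.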

Key:
[1] = rapamycin-like changes in RPL19A-GFP expression – cell-based, S. cerevisiae, multiplex flow cytometry, primary screen (AID 1862; in the data active = percent of DMSO control GFP below about 86%;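 also: lower values mimic rapamycin by blocking the RPL19A rise seen in DMSO cells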); settings: S. cerevisiae RPL19A-GFP strain, flow cytometry fluorescence, 3 h; at 10 µM; stronger effect = lower value
[2] = TOR pathway GLN3 branch reporter MEP2-GFP changes – S. cerevisiae, multiplex flow cytometry, primary screen (AID 1867;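 active = GFP response, as percent of the DMSO control, above the screen-wide mean plus 3 SD, about 139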;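 also: median GFP channel fluorescence of barcode-gated MEP2-GFP cells measured by flow cytometry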); settings: S. cerevisiae MEP2-GFP strain, 3 h, at 10 µM, stronger effect = higher value, 100% means same as DMSO wells
[3] = TOR pathway RTG branch CIT2 reporter changes – S. cerevisiae, GFP fusion, multiplex flow cytometry, primary screen (AID 1870;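 active = percent response above a set limit, the screen-wide mean plus 3 SD, cut at about 130% in these data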;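 also: barcoded CIT2-GFP strain pooled with four other GFP strains with rapamycin as positive control; median GFP fluorescence per well over plate mean of DMSO wells so 100% = DMSO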); settings: S. cerevisiae CIT2-GFP expression, 3 h, at 10 µM, stronger effect = higher value
[4] = TOR pathway LAP4-GFP level changes – S. cerevisiae, multiplex flow cytometry, primary screen (AID 1873;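 active = GFP signal, as percent of the solvent control, above the screen mean plus 3 SD, about 149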); settings: S. cerevisiae LAP4-GFP expression, 3 h, at 10 µM, stronger effect = higher value
[5] = yeast AGP1-GFP level changes, GLN3 branch – cell-based, multiplex flow cytometry, S. cerevisiae, primary screen (AID 1887;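 active = GFP signal above the screen-wide mean plus 3 SD, that is over about 124.5% of the solvent control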;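 also: AGP1-GFP fusion strain of S. cerevisiae within a five-strain barcoded multiplex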); settings: 3 h, at 10 µM, stronger effect = higher value
[6] = reduced mouse 2C T cell binding to pMHC/ICAM-1 vesicles – MLPCN validation set, flow cytometry, LFA-1/ICAM-1 modulator project, pilot screen (AID 2523;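 active = response below a set limit, under 55% cells CD8-positive and vesicle-bound, and CD8 cells' 90th-percentile brightness under 279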;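 as to vesicle binding response: mean PE anti-B7-1 fluorescence of CD8+ cells relative to row control; 100% = QL9-loaded vesicles with DMSO vehicle in the same plate row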); settings: 2C mouse CD8+ T cells, at 7 µM, stronger effect = lower value; double positive events: measured here: CD8+/vesicle+ event percentage
[7] = molecular target: Integrin beta-1 (Homo sapiens) + Integrin alpha-4 (Homo sapiens) (UniProt P13612+P05556); assay: alpha4beta1 integrin LIBS antibody binding reduction – U937 cells, HUTS-21 mAb, flow cytometry, validation set, VLA-4 allosteric modulator project, pilot screen (AID 2674;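 active = inhibition above 50%, about 3 SD of the validation set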;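 also: antibody binding induced by the VLA-4 ligand LDV present at three times its Kd; 0% = LDV ligand with antibody and no compound and 100% = antibody without LDV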); settings: HUTS-21 LIBS mAb binding, at 6.7 µM, stronger effect = higher value, binding induced by LDV ligand
Integrin beta-1 (Homo sapiens) + Integrin alpha-4 (Homo sapiens), sequence (P05556 whole entry, looked up): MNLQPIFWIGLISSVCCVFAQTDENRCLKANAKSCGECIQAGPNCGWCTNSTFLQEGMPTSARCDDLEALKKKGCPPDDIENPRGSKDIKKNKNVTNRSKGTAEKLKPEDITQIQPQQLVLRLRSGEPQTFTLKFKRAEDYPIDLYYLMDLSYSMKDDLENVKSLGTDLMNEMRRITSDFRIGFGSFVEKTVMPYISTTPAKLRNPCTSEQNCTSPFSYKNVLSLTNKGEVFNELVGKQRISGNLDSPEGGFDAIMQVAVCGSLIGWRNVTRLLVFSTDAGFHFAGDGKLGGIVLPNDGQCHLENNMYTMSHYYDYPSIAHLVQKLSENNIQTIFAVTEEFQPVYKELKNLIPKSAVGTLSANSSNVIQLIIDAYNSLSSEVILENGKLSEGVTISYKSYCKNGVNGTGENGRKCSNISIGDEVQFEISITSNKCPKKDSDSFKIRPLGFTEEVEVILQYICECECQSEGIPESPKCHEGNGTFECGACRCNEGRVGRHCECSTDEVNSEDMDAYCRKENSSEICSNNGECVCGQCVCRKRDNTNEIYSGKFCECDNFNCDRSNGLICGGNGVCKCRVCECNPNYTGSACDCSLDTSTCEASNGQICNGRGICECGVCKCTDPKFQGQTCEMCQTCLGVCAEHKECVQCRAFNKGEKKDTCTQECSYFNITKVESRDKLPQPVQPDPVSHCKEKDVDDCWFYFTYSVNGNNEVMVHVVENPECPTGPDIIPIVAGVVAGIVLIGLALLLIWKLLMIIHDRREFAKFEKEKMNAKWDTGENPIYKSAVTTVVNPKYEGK
Integrin beta-1 (Homo sapiens) + Integrin alpha-4 (Homo sapiens), sequence (P13612 whole entry, looked up): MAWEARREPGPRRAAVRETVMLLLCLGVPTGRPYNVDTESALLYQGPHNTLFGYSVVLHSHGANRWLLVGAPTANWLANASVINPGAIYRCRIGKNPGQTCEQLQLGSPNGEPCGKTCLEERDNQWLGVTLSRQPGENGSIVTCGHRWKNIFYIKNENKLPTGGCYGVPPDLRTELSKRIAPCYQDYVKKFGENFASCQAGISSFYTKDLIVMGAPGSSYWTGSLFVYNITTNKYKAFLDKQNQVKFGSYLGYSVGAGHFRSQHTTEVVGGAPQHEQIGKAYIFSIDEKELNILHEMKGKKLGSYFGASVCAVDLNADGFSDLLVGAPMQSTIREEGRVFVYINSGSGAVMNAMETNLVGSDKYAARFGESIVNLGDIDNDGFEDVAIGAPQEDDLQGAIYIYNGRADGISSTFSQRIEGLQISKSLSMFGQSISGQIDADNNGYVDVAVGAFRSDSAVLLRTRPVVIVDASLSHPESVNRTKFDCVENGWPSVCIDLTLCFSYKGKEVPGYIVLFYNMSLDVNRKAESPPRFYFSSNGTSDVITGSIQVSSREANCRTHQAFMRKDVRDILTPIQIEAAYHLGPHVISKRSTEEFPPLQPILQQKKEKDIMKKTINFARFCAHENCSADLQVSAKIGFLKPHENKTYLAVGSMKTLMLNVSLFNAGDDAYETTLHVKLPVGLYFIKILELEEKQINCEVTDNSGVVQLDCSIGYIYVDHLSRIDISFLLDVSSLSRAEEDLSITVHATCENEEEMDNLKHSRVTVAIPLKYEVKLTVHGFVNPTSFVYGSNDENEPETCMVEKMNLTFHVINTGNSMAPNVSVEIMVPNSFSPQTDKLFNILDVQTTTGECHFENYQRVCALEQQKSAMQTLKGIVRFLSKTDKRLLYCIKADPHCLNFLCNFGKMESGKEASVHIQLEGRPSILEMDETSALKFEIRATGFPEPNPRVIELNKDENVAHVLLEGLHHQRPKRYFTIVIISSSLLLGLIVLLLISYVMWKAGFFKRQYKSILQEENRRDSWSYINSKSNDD

[8] = calorie-restriction mimetic ROS inhibitors, yeast – validation compound set, pilot screen (AID 2706;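 active = superoxide response below 65% of plate, a cut near 3 SD across the whole screen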;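 also: yeast exposed to compound for one week at 30 degrees C before staining; 100% = mean of all compound wells on the same plate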); settings: S. cerevisiae aging, superoxide DHE fluorescence; at 10 µM; stronger effect = lower value
[9] = molecular target: Beta-adrenergic receptor kinase 1 (Homo sapiens) (UniProt P25098); assay: GRK2 binders displacing RNA aptamer, biochemical, validation, human GRK2, bead flow cytometry (AID 488806;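 active = aptamer binding inhibition above 30%, about 3 SD of noise from non-fluorescent compounds; inactive = inhibition at or below 30%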); settings: bead-bound GRK2, FAM-aptamer displacement, at 10 µM, stronger effect = higher value
Beta-adrenergic receptor kinase 1 (Homo sapiens), sequence (P25098 whole entry, looked up): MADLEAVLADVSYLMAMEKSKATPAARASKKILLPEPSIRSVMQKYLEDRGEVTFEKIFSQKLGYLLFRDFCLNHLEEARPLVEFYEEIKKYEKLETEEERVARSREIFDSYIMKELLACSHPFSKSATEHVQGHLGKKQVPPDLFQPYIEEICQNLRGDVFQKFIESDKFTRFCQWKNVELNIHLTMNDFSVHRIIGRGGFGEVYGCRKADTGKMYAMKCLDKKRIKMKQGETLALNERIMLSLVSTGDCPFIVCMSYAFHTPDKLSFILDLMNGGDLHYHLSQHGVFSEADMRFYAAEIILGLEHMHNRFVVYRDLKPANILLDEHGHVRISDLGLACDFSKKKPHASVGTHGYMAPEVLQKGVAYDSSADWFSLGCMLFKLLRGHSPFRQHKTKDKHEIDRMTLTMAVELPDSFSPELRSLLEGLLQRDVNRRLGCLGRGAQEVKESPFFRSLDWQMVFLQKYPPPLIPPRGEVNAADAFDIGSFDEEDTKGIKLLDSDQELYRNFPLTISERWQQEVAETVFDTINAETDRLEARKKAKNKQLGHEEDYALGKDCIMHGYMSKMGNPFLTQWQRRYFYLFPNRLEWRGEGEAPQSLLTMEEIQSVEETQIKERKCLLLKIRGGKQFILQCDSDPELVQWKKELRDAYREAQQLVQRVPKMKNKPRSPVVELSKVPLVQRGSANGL

[10] = molecular target: Beta-2 adrenergic receptor (Homo sapiens) (UniProt P07550); assay: agonist-induced loss of surface beta2AR – cell-based, FAP fluorogen, flow cytometry, validation set, pilot screen (AID 504459;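 active = percent response above 42, roughly 3 SD of non-fluorescent test compounds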;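 also: agonist-driven loss of surface beta2AR via internalization measured by FAP dye flow cytometry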); settings: Am2.2-beta2AR cells, at 10 µM, stronger effect = higher value
Beta-2 adrenergic receptor (Homo sapiens), sequence (P07550 whole entry, looked up): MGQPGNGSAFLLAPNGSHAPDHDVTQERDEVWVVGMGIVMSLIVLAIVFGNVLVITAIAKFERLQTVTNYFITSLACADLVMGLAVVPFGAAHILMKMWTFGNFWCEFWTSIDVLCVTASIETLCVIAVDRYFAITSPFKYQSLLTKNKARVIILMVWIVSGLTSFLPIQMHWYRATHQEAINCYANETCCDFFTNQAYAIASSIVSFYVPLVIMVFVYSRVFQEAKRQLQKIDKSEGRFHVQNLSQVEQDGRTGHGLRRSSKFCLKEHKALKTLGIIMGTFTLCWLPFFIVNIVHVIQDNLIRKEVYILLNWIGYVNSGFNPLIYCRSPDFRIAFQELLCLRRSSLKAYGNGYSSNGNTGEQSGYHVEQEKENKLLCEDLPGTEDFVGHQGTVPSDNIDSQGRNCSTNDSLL

[11] = molecular target: AP-2 complex subunit beta (Homo sapiens) (UniProt P63010); assay: beta-arrestin/AP2 interaction blockers – biochemical, validation set, GST-AP2 beads, flow cytometry, pilot screen (AID 504541;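 active = inhibition above 54%, about 3 SD of non-fluorescent compounds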;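 also: AP2 carries R879A mutation and is captured from E. coli lysate; bead-bound FITC arrestin peptide fluorescence measuring arrestin peptide binding to AP2; 0% = DMSO wells and 100% = excess unlabeled arrestin peptide control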); settings: FITC arrestin peptide, at 10 µM, stronger effect = higher value, AP2 beta2 appendage fragment, R879A mutant
AP-2 complex subunit beta (Homo sapiens), sequence (P63010 whole entry, looked up, the tested form may be a part, one chain of several): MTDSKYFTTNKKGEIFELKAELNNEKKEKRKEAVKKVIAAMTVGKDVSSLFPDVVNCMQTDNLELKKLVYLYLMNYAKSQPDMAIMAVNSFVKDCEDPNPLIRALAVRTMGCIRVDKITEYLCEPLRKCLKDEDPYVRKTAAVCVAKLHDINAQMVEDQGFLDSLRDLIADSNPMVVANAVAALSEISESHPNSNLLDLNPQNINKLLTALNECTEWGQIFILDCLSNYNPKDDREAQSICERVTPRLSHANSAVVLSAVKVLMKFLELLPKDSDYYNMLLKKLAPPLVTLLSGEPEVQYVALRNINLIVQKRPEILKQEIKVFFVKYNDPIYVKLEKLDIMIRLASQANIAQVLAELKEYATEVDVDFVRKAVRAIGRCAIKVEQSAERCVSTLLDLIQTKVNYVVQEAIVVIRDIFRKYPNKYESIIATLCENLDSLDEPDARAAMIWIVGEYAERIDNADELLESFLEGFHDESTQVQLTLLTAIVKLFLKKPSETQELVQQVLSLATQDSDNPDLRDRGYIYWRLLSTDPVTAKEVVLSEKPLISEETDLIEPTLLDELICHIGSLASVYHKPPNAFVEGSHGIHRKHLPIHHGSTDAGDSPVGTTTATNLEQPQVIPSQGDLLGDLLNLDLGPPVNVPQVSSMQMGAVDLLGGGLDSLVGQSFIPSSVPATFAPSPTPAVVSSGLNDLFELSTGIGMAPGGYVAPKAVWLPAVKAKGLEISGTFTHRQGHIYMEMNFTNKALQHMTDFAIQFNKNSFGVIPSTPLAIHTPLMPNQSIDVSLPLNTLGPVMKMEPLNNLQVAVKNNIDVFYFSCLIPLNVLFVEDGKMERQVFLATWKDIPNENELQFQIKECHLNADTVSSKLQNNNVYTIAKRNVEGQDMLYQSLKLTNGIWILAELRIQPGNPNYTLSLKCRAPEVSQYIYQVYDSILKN

[12] = cytosolic pH regulators acting via V-ATPase – S. cerevisiae, pHLuorin, HTS validation (AID 504600; in the data active = response above about 15%;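 also: plate controls were DMSO for no effect and reference compound for full effect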); settings: V-ATPase proton transport, at 10 µM, stronger effect = higher value
[13] = tested on: anti-desmoglein-3 scFv antibody binding to human DSG3; assay: blockers of pathogenic pemphigus antibody–desmoglein-3 binding – biochemical, validation compound set, bead-based, flow cytometry, pilot screen (AID 588368;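 active = binding below the plate cutoff, the plate median minus 3 SD, with a reading above zero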;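 also: signal is the median channel fluorescence of bead-bound GFP antibody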); settings: Protein G beads, DSG3-Fc, scFv-GFP binding, at 10 µM, stronger effect = lower value
[14] = Nile Red efflux blockade in pump-expressing yeast – validation compound set, multiplex, phenotypic, pilot screen (AID 588506;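 active = efflux inhibition above 0.42, the validation set average plus 4 SD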;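 also: Nile Red retained in cells so higher fluorescence means more efflux inhibition; 0 = negative control wells and 1 = enniatin B 25 µM full block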); settings: S. cerevisiae pump-expressing triplex, Nile Red efflux flow cytometry; at 10 µM; stronger effect = higher value; the pumps come from Candida albicans
[15] = molecular target: ATP-binding cassette sub-family B member 6 (Homo sapiens) (UniProt Q9NP58); assay: blockers of ABCB6-driven porphyrin uptake – K562-ABCB6 cells, flow cytometry, validation set, pilot screen (AID 588550;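 active = inhibition above the screen-wide mean plus 3 SD, about 51%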;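 also: 0% = DMSO wells and 100% = benzethonium chloride 70 µM positive control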); settings: K562-ABCB6 porphyrin accumulation, 1 h, at 10 µM, stronger effect = higher value
ATP-binding cassette sub-family B member 6 (Homo sapiens), sequence (Q9NP58 whole entry, looked up): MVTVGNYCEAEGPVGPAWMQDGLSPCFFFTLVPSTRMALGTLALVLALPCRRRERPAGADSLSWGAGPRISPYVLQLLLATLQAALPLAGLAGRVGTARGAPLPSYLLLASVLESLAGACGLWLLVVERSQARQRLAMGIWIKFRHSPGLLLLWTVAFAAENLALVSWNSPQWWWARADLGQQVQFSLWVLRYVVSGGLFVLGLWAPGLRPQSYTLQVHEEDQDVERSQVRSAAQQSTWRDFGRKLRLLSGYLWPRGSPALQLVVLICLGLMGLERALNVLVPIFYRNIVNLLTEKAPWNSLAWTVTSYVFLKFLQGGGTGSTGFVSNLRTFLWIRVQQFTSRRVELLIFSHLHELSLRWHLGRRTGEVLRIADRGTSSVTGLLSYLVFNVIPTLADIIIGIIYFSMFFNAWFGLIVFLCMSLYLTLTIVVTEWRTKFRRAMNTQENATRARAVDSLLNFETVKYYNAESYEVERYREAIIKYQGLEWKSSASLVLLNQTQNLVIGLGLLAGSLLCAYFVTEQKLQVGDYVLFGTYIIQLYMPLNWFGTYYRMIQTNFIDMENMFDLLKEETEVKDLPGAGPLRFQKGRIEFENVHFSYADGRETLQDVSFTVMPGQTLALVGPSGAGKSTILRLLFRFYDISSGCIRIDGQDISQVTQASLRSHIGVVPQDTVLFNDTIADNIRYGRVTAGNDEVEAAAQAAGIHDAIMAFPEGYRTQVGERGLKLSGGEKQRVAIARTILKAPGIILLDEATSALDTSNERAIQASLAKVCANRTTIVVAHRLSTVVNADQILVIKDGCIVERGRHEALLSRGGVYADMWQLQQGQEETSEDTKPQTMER

[16] = AML differentiation inducers, ER-HoxA9 marrow cells – cell-based, GFP/MAC1 double positive, flow cytometry, validation set, primary screen (AID 588685); settings: stronger effect = higher value, normalized: vehicle 0, fulvestrant 100;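 also: compound exposure lasts four days before antibody staining and flow analysis; 0% = DMSO wells and 100% = 5 µM fulvestrant positive control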

Structure (SMILES) | percent of DMSO control GFP [1] | GFP response vs DMSO [2] | percent response of DMSO control [3] | GFP response vs DMSO [4] | GFP response, % of DMSO [5] | double positive events [6] [%] | vesicle binding response [6] | inhibition [7] | superoxide response (% of plate) [8] | aptamer binding inhibition [9] | response [10] | inhibition [11] | response [12] | binding (% of control) [13] | efflux inhibition (fraction of control) [14] | inhibition [15] | differentiation response [16]
O=C(CCC1CCCN(C(=O)c2ccsc2)C1)NCc1ccc(F)c(F)c1 (stereo not drawn) | 99% (inactive) | 103% (inactive) | 94.2% (inactive) | 103% (inactive) | 98.9% (inactive) | 62.4 | 183% (inactive) | -9.79% (inactive) | 102% (inactive) | -2% (inactive) | -9.44% (inactive) | -6.99% (inactive) | 1.61% (inactive) | 104% (inactive) | 0.08 (inactive) | -8% (inactive) | 8.06% (inactive)
O=C(Nc1ncc2c(n1)CC(c1ccco1)CC2=O)c1ccco1 (stereo not drawn) | 93.9% (inactive) | 113% (inactive) | 95.8% (inactive) | 132% (inactive) | 95.7% (inactive) | 55 | 187% (inactive) | -11.3% (inactive) | 102% (inactive) | 6% (inactive) | -16% (inactive) | 1.11% (inactive) | -0.72% (inactive) | 99.1% (inactive) | 0.01 (inactive) | 1% (inactive) | -18.4% (inactive)
COCC(C)NC(=O)c1ccc(CN2CCc3ccccc3C2)cc1 (stereo not drawn) | 97.3% (inactive) | 108% (inactive) | 103% (inactive) | 120% (inactive) | 92.6% (inactive) | 60.9 | 257% (inactive) | -12.7% (inactive) | 103% (inactive) | -9% (inactive) | -5.78% (inactive) | 53.4% (inactive) | -6.18% (inactive) | 195% (inactive) | -0.1 (inactive) | 2% (inactive) | 16.8% (inactive)
COc1cccc(OCc2nnc(-c3cccs3)o2)c1 | 103% (inactive) | 105% (inactive) | 102% (inactive) | 120% (inactive) | 99.6% (inactive) | 60.1 | 248% (inactive) | 5.69% (inactive) | 104% (inactive) | 3% (inactive) | 55.8% (active) | 61% (active) | -2.54% (inactive) | 102% (inactive) | 0.08 (inactive) | -5% (inactive) | -0.06% (inactive)
Nc1c(C(=O)c2ccccc2)oc2ccccc12 | 101% (inactive) | 96.2% (inactive) | 100% (inactive) | 93.3% (inactive) | 74.2% (inactive) | 66 | 198% (inactive) | -2.53% (inactive) | 89.5% (inactive) | -1% (inactive) | -9.17% (inactive) | -8.74% (inactive) | 1.23% (inactive) | 86.9% (inactive) | -0.32 (inactive) | -18% (inactive) | 24.7% (inactive)
O=C(O)[C@H](Cc1ccccc1)NC(=O)N1CCC(Cc2ccccc2)CC1 | 104% (inactive) | 102% (inactive) | 96% (inactive) | 100% (inactive) | 99.9% (inactive) | 67 | 122% (inactive) | -0.31% (inactive) | 108% (inactive) | -6% (inactive) | 9.92% (inactive) | 4.86% (inactive) | 0.86% (inactive) | 99.5% (inactive) | -0.18 (inactive) | 6% (inactive) | -5.68% (inactive)
NC(CO)C(=O)NNCc1ccc(O)c(O)c1O (stereo not drawn) | 98.4% (inactive) | 98.7% (inactive) | 98.6% (inactive) | 91.5% (inactive) | 96.5% (inactive) | 65.1 | 130% (inactive) | 13.7% (inactive) | 92.9% (inactive) | 8% (inactive) | 8.54% (inactive) | 62.4% (active) | -0.21% (inactive) | 60.7% (active) | 0.66 (active) | 5% (inactive) | -8.96% (inactive)
COC1CCN(Cc2cn(Cc3ccccc3)nc2-c2cc3ccccc3o2)CC1 | 105% (inactive) | 93% (inactive) | 102% (inactive) | 89.4% (inactive) | 98.9% (inactive) | 61.8 | 243% (inactive) | 22.4% (inactive) | 104% (inactive) | 0% (inactive) | 8.96% (inactive) | 9.94% (inactive) | -0.82% (inactive) | 105% (inactive) | -0.14 (inactive) | 12% (inactive) | -9.53% (inactive)
CC(C)(C)NCC(O)COc1cccc2c1C[C@H](O)[C@H](O)C2 (stereo partly drawn) | 104% (inactive) | 108% (inactive) | 98.9% (inactive) | 88.1% (inactive) | 98.1% (inactive) | 62.6 | 1270% (inactive) | -16% (inactive) | 104% (inactive) | 3% (inactive) | 0.85% (inactive) | 55.4% (active) | -3.23% (inactive) | 99.2% (inactive) | 0.05 (inactive) | 17% (inactive) | 14.9% (inactive)
CC1CCCC(C)N1NC(=O)c1ccc(Cl)c(S(N)(=O)=O)c1 (stereo not drawn) | 88% (inactive) | 126% (inactive) | 91.3% (inactive) | 85.8% (inactive) | 96.3% (inactive) | 65.1 | 128% (inactive) | -3.24% (inactive) | 98.3% (inactive) | 3% (inactive) | -7.28% (inactive) | -5.07% (inactive) | -0.52% (inactive) | 101% (inactive) | 0.09 (inactive) | 10% (inactive) | -0.82% (inactive)
O=C1C(O)CC2c3ccccc3CC3(CCCC3)N12 (stereo not drawn) | 100% (inactive) | 104% (inactive) | 105% (inactive) | 114% (inactive) | 100% (inactive) | 61.4 | 247% (inactive) | -0.43% (inactive) | 106% (inactive) | 1% (inactive) | 48% (active) | -6.78% (inactive) | 0.88% (inactive) | 99.9% (inactive) | 0.08 (inactive) | -110% (inactive) | -18.4% (inactive)
O=C1CC2(CCCC2)CC(=O)N1CCCCN1CCN(c2ncccn2)CC1 | 102% (inactive) | 104% (inactive) | 96.6% (inactive) | 91.4% (inactive) | 106% (inactive) | 64.3 | 1050% (inactive) | 7.85% (inactive) | 101% (inactive) | 3% (inactive) | -19.5% (inactive) | -0.56% (inactive) | 2.1% (inactive) | 101% (inactive) | 0.21 (inactive) | 9% (inactive) | 12% (inactive)
Cc1ccccc1NC(=O)c1c(C)cc(=O)oc1C | 106% (inactive) | 101% (inactive) | 113% (inactive) | 84.8% (inactive) | 99.2% (inactive) | 67.4 | 771% (inactive) | 5.77% (inactive) | 83.4% (inactive) | 4% (inactive) | -4.18% (inactive) | -11.4% (inactive) | 1.91% (inactive) | 92.7% (inactive) | -0.2 (inactive) | -3% (inactive) | -1.71% (inactive)
CCN(CCCc1ccccc1)CCCc1ccccc1 | 100% (inactive) | 103% (inactive) | 102% (inactive) | 106% (inactive) | 118% (inactive) | 63.1 | 202% (inactive) | 27.8% (inactive) | 118% (inactive) | 0% (inactive) | -9.83% (inactive) | 34.3% (inactive) | -9.09% (inactive) | 103% (inactive) | 0.04 (inactive) | 3% (inactive) | -9.91% (inactive)
CC(=O)C1=C(Nc2ccc(C)cc2)CC(C)(O)C(C(C)=O)C1c1ccco1 (stereo not drawn) | 105% (inactive) | 104% (inactive) | 93.1% (inactive) | 96.6% (inactive) | 97.2% (inactive) | 66.9 | 223% (inactive) | -9.79% (inactive) | 103% (inactive) | 5% (inactive) | 0.66% (inactive) | 36.9% (inactive) | -0.29% (inactive) | 105% (inactive) | 0.3 (inactive) | -19% (inactive) | 14.9% (inactive)
CC(C)OC(=O)c1ccc(NC(=O)c2cncc(Br)c2)cc1 | 103% (inactive) | 104% (inactive) | 98.6% (inactive) | 103% (inactive) | 88.5% (inactive) | 56.1 | 143% (inactive) | 16.3% (inactive) | 114% (inactive) | -1% (inactive) | 0.79% (inactive) | -2.11% (inactive) | 4.94% (inactive) | 99% (inactive) | 0.04 (inactive) | -3% (inactive) | -7.5% (inactive)
Cn1c(Oc2ccc3c(c2)OCO3)nc2c1c(=O)n(Cc1ccccc1)c(=O)n2C | 98.7% (inactive) | 102% (inactive) | 94.4% (inactive) | 104% (inactive) | 109% (inactive) | 60.5 | 189% (inactive) | -5.38% (inactive) | 116% (inactive) | 8% (inactive) | -26.9% (inactive) | 3.83% (inactive) | -0.9% (inactive) | 97.8% (inactive) | 0.04 (inactive) | 5% (inactive) | -4.99% (inactive)
O=C1C(=O)N2C(=C1C(=O)N1CCCCCC1)c1ccccc1CC21CCCC1 | 92.2% (inactive) | 109% (inactive) | 86.3% (inactive) | 120% (inactive) | 99.8% (inactive) | 59.4 | 201% (inactive) | 9.13% (inactive) | 115% (inactive) | 3% (inactive) | -8.46% (inactive) | 31.8% (inactive) | -1.64% (inactive) | 105% (inactive) | -0.13 (inactive) | 3% (inactive) | 5.6% (inactive)
CN1[C@@H]2CC[C@H]1CC(OC(=O)C(CO)c1ccccc1)C2 (stereo partly drawn) | 99.6% (inactive) | 97.7% (inactive) | 103% (inactive) | 86.1% (inactive) | 98% (inactive) | 61.1 | 163% (inactive) | 8.29% (inactive) | 113% (inactive) | 25% (inactive) | -0.25% (inactive) | -4.27% (inactive) | 3.64% (inactive) | 101% (inactive) | -0.205 (inactive) | 7% (inactive) | -13.3% (inactive)
